From PubChem
A selection: hits, their analogues and other compounds. The true share with any hit is near 1.5%.
MCL1 BIM primary = inhibitors of MCL1 binding to BIM-BH3, primary screen, biochemical, fluorescence polarization | 320,000 tested, 0.68% active | Induced myeloid leukemia cell differentiation protein Mcl-1 (Homo sapiens), Q07820 | GST-MCL1 / FITC-Bim-BH3 fluorescence polarization | inhibition, % at 10.9 µM;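 active means inhibition above the mean inhibition of all tested compounds plus 3 SD, set per campaign, cut at about 40% in these data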;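 further: higher means more loss of mP so more displacement of Bim peptide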
Target sequence (Q07820 whole entry, looked up): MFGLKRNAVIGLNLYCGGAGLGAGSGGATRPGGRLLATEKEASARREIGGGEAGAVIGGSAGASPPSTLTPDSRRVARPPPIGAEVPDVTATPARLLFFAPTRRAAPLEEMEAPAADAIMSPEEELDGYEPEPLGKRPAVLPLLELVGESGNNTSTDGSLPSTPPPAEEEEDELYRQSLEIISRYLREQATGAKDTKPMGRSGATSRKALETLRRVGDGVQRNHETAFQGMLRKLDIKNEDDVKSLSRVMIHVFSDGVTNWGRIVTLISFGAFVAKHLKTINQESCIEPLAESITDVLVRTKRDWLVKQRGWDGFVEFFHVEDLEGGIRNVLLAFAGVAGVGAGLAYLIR
Bcl-xL primary = inhibitors of human Bcl-xL, primary screen, biochemical, fluorescence polarization, HTS. Bcl-2-like protein 1 (Homo sapiens), Q07817. GST-Bcl-xL / FITC-Bim BH3 peptide fluorescence polarization. inhibition, % at 10.9 µM. 320,000 tested, 0.7% active;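 active means inhibition above the mean of all tested compounds plus 3 SD, cutoff set per campaign, cut at about 30% in these data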;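 further: inhibitors lower millipolarization by displacing the labeled peptide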
Target sequence (Q07817 whole entry, looked up): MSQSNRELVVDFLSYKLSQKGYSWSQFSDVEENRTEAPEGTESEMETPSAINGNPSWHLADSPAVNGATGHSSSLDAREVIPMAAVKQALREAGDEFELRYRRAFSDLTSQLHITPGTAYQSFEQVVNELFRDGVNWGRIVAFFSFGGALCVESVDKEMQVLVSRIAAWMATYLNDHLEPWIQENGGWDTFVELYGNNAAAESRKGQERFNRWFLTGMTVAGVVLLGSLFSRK
MEX-5 binding = MEX-5 zinc finger RNA-binding disruptors – biochemical, C. elegans, fluorescence polarization, MLPCN library, primary screen | activity score (negative = inhibition of binding), % at 10 µM | 300,000 tested, 0.38% active | Zinc finger protein mex-5 (Caenorhabditis elegans), Q9XUB2 | MEX-5/FITC-TCR2 RNA binding; hits give low values;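 active means inhibition past about -25% in most replicates, and total fluorescence under double the plate's negative control median, limit read from the data; inconclusive means replicates evenly split on the limit, or fluorescence at least double controls; inactive means too little inhibition in most replicates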
GLD-1 RNA inh = GLD-1/TGE RNA complex disruptors, primary screen, biochemical, fluorescence polarization; Female germline-specific tumor suppressor gld-1 (Caenorhabditis elegans), Q17339; purified GLD-1 + fluorescein TGE RNA; 320,000 tested, 0.44% active; AID 2280, 2010; inhibition, % at 5.96 µM;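 active means percent inhibition above a per-plate cutoff, the plate mean of test compounds plus 3 SD, cut at about 30% in these data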
IDE cell activ = human IDE activators in live cells, primary screen, fluorescence polarization, HEK cells, FAbeta-B substrate. FAbeta-B cleavage; 0% vehicle, 100% cell-free pure enzyme wells. activation, % at 5.96 µM. 340,000 tested, 0.073% active;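 active means activation above the mean of all tested compounds plus 3 SD, set per screening campaign, cut at about 17% in these data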
IDE cell inh = human IDE inhibitors in live cells, primary screen, fluorescence polarization, HEK cells, FAbetaB substrate; FAbetaB cleavage; inhibition, % at 5.59 µM; 320,000 tested, 0.41% active;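 active means percent inhibition above the average of all tested compounds plus 3 SD, set per screening campaign, cut at about 16% in these data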;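 further: IDE supplied by intact live HEK cells; FP after avidin binding of uncleaved biotin substrate so inhibition keeps polarization high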
Hits are given with their value.

For CCN(CC)CCCNC(=O)CCC(=O)NNc1nc2ccccc2c2nc(C)nn12 the results were MCL1 BIM primary inactive, Bcl-xL primary inactive, MEX-5 binding -54.1, GLD-1 RNA inh inactive, IDE cell activ inactive and IDE cell inh inactive.
`CCCCn1c(-c2cccnc2)nc2cc3[nH]c(=O)c(C(C)C)nc3cc21` gave MCL1 BIM primary inactive, Bcl-xL primary 31, MEX-5 binding inactive, GLD-1 RNA inh inactive, IDE cell activ inactive and IDE cell inh inactive.
COC(=O)c1cc(Cl)nc2ccccc12 was read as MCL1 BIM primary inactive, Bcl-xL primary inactive, MEX-5 binding inactive, GLD-1 RNA inh inactive, IDE cell activ inactive and IDE cell inh inactive.
`COc1ccc(/C=C2/SC(=S)N(CCCC(=O)Nc3ccccc3C(=O)O)C2=O)cc1` gave MCL1 BIM primary inactive, Bcl-xL primary inactive, MEX-5 binding inactive, GLD-1 RNA inh inactive, IDE cell activ 22 and IDE cell inh inactive.
`Cc1nc2c3ccccc3nc(NNC(=O)CCC(=O)NCCC(C)C)n2n1` gave MCL1 BIM primary inactive, Bcl-xL primary inactive, MEX-5 binding inactive, GLD-1 RNA inh inactive, IDE cell activ inactive and IDE cell inh inactive.
For N=C1/C(=C/c2cccn2Cc2ccc(F)cc2)C(=O)N=C2SC=CN12 the results were MCL1 BIM primary inactive, Bcl-xL primary inactive, MEX-5 binding inactive, GLD-1 RNA inh inactive, IDE cell activ inactive and IDE cell inh inactive.
`Nc1ccc2c3c(cccc13)C(=O)N(c1ccccc1)C2=O` gave MEX-5 binding inconclusive and IDE cell activ inactive.
For Cc1nn(C(C)C(=O)NCc2ccco2)c(=O)c2nn(-c3ccccc3)c(C)c12 (stereo not given) the results were MCL1 BIM primary inactive, Bcl-xL primary inactive, MEX-5 binding inactive, GLD-1 RNA inh inactive, IDE cell activ inactive and IDE cell inh inactive.
COc1cc(-n2cnnn2)ccc1S(=O)(=O)N1CCOCC1 was read as MCL1 BIM primary inactive, Bcl-xL primary 32, MEX-5 binding inactive, GLD-1 RNA inh inactive, IDE cell activ inactive and IDE cell inh inactive.
COc1ccccc1N1N=C(c2ccc([N+](=O)[O-])cc2)CC1c1ccccc1 (stereo not given) was read as MCL1 BIM primary inactive, Bcl-xL primary 56.4, MEX-5 binding inactive, GLD-1 RNA inh inactive, IDE cell activ inactive and IDE cell inh inactive.
For CCn1c(C)c(C(=O)c2ccccc2)c(C#N)c1C(=O)O the results were MCL1 BIM primary inactive, Bcl-xL primary inactive, MEX-5 binding inactive, GLD-1 RNA inh inactive, IDE cell activ inactive and IDE cell inh inactive.
`O=C(NCc1cccc(F)c1)c1cccc2c1C(=O)c1ccc(N3CCOCC3)cc1S2(=O)=O` gave GLD-1 RNA inh inactive, IDE cell activ inactive and IDE cell inh inactive.
For CCOc1ccc(C2C=C(c3ccccc3)Nc3ncnn32)cc1 (stereo not given) the results were MCL1 BIM primary 46, Bcl-xL primary 46, MEX-5 binding inactive, GLD-1 RNA inh 37 and IDE cell inh inactive.
COc1ccc(C(CNC(=O)c2ccc(OCc3c(C)noc3C)cc2)N2CCCC2)cc1 (stereo not given) was read as MCL1 BIM primary inactive, Bcl-xL primary inactive, GLD-1 RNA inh inactive, IDE cell activ inactive and IDE cell inh inactive.
For CN1C2C=C3C(C#N)=C(N)C(C#N)(C#N)[C@@H](c4cccc(F)c4)[C@@H]3C1CC2 (stereo not given in full) the results were MCL1 BIM primary inactive, Bcl-xL primary 31, MEX-5 binding inactive, GLD-1 RNA inh inactive, IDE cell activ inactive and IDE cell inh inactive.
CCOc1cc(Br)c(/C=C2/C(=O)N(C)C(=S)N2CC(=O)OC)cc1OC was read as MCL1 BIM primary inactive, Bcl-xL primary inactive, MEX-5 binding -31.8, GLD-1 RNA inh inactive, IDE cell activ inactive and IDE cell inh inactive.
`O=C1N(c2ccccc2)CCN1c1ccccc1` gave MCL1 BIM primary inactive, Bcl-xL primary inactive, MEX-5 binding inactive, GLD-1 RNA inh inactive, IDE cell activ inactive and IDE cell inh inactive.
`O=C(NCc1ccco1)c1cccc2c1C(=O)c1ccc(N3CCCC3)cc1S2(=O)=O` gave GLD-1 RNA inh 31.4, IDE cell activ inactive and IDE cell inh inactive.
For CCOC(=O)C1CC(c2ccccc2)=NNC1=O (stereo not given) the results were MCL1 BIM primary inactive, Bcl-xL primary inactive, MEX-5 binding inactive, GLD-1 RNA inh inactive, IDE cell activ inactive and IDE cell inh inactive.
Screening Cc1nc2ccccc2c2oc(C(=O)Nc3ccc4c(c3)OCCO4)cc12 returned MCL1 BIM primary inactive, Bcl-xL primary inactive, MEX-5 binding -28, GLD-1 RNA inh inactive, IDE cell activ inactive and IDE cell inh inactive.
For CC(=O)[C@@H]1[C@@H]2C(=O)N(Cc3ccccc3)C(=O)[C@@H]2C2c3ccccc3C=CN21 (stereo not given in full) the results were MCL1 BIM primary 49.6, Bcl-xL primary 46.4, MEX-5 binding inactive, GLD-1 RNA inh 38.5, IDE cell activ inactive and IDE cell inh inactive.
O=C(C(NS(=O)(=O)c1cccs1)c1ccccc1)N1CCN(c2ccccc2)CC1 (stereo not given) was read as MCL1 BIM primary inactive, Bcl-xL primary 31, MEX-5 binding inactive, GLD-1 RNA inh inactive, IDE cell activ inactive and IDE cell inh inactive.
`C=CCn1c(Cc2nc3ccccc3[nH]2)n[nH]c1=S` gave MCL1 BIM primary inactive, Bcl-xL primary inactive, MEX-5 binding -51.1, GLD-1 RNA inh inactive, IDE cell activ inactive and IDE cell inh inactive.
For Nc1sc2c(c1C(=O)NC1CCS(=O)(=O)C1)CCC2 (stereo not given) the results were MCL1 BIM primary inactive, Bcl-xL primary 31.5, MEX-5 binding inactive, GLD-1 RNA inh inactive, IDE cell activ inactive and IDE cell inh inactive.
For Cc1nc(-c2ccc(O)c(O)c2)cs1 the results were MCL1 BIM primary inactive, Bcl-xL primary inactive, MEX-5 binding -51.2, GLD-1 RNA inh inactive, IDE cell activ inactive and IDE cell inh inactive.
Screening O=C1COc2ccc(C(=O)COC(=O)c3cc(S(=O)(=O)N4CCOCC4)ccc3F)cc2N1 returned MCL1 BIM primary inactive, Bcl-xL primary 60.2, MEX-5 binding inactive, GLD-1 RNA inh inactive, IDE cell activ inactive and IDE cell inh inactive.
For Cc1cc(O)ccc1C1(c2ccc(O)cc2C)OC(=O)c2ccccc21 the results were MCL1 BIM primary inactive, Bcl-xL primary inactive, MEX-5 binding inactive, GLD-1 RNA inh inactive, IDE cell activ inactive and IDE cell inh inactive.
For CN(C)/C=C(\C#N)C(=O)N/N=C(\CC(=O)C(F)(F)F)c1ccco1 the results were MCL1 BIM primary inactive, Bcl-xL primary inactive, MEX-5 binding inactive, GLD-1 RNA inh inactive, IDE cell activ inactive and IDE cell inh inactive.
